Compound activity deposited in PubChem by National Center for Advancing Translational Sciences (NCATS).
Pol eta inh: qHTS for Inhibitors of Polymerase Eta | 1.2% of 390,000 active | recombinant Pol eta, fluorescent DNA replication assay | Potency, µM (series often up to 114 µM), usual class: inhibitors
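Fluorescent replication assay: 50 nM final substrate added after a 15 min room-temperature compound preincubation with 10 nM enzyme. Signal taken at 0 min and again at 10 min.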
WRN helicase inh: qHTS for Inhibitors of WRN Helicase | Potency, µM (titrated, usually from 114 µM), most hits filed as inhibitors | WRN helicase unwinding, fluorescent forked duplex, kinetic | 0.46% of 360,000 active; further: nearly all actives have a fitted effect of over 55% in size
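Kinetic red-fluorescence monitoring (525/598 nm) tracks WRN helicase activity after 100 nM fluorophore-quencher forked duplex and 2 mM ATP are added to 20 nM enzyme pretreated 15 min at room temperature with compound.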
POLI inh: qHTS for Inhibitors of Polymerase Iota. Potency, µM (titrated, usually from 115 µM), actives largely listed as inhibitors. DNA polymerase iota (Homo sapiens), Q9UNA4. Pol iota fluorescent replication assay, 10 min. 1% of 390,000 active
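Fluorescent replication assay read twice, at 0 min and 10 min after adding 50 nM (final) substrate. Enzyme (10 nM) and compounds were first incubated 15 min at room temperature; enzyme-free buffer wells were negative controls.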
POLB inh: qHTS Assay for Inhibitors of DNA Polymerase Beta; P06746; Pol beta primer extension/strand displacement, fluorescence kinetic; Potency, µM (doses to about 114 µM), most hits filed as inhibitors; 1.3% of 340,000 active
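Values derive from four-parameter Hill fits of normalized kinetic data: reads at 0 and 10 min following addition of 50 nM substrate to 10 nM Pol beta preincubated 15 min with compound.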
PI5P4K alpha inh: qHTS for Inhibitors of phosphatidylinositol 5-phosphate 4-kinase (PI5P4K). Phosphatidylinositol 5-phosphate 4-kinase type-2 alpha (Homo sapiens), P48426. PI5P4Kalpha enzyme, ADP-Glo luminescence, 60 min; active compounds read low. max response, %. 1.2% of 330,000 active. AID 652105, 2013; active means max response of -50% or lower; inconclusive means between -30% and -50%; inactive means -30% or higher; further: value at the top dose of about 77 µM
Target sequence (P48426 whole entry, looked up): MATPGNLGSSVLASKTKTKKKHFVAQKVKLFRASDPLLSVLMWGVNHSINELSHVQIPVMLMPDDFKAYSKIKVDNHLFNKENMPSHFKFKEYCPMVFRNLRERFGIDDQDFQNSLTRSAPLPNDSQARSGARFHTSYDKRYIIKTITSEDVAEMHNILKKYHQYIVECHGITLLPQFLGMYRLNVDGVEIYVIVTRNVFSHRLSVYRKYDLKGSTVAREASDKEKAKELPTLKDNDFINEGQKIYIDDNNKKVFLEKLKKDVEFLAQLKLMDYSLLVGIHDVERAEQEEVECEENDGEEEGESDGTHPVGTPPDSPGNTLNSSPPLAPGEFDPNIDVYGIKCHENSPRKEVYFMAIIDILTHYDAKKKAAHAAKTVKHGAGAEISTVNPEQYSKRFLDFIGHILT
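Reactions run in 0.038 M HEPES pH 7.4, 0.28 mM EGTA, 0.1% CHAPS and 5% DMSO, with PI5P4Kalpha, substrate, compound and 5 microM ATP final, one hour at room temperature. Readout is ADP-Glo luminescence.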
Pol kappa inh: qHTS for Inhibitors of Polymerase Kappa; DNA polymerase kappa (Homo sapiens), Q9UBT6; purified Pol kappa, fluorescent DNA synthesis assay, 10 min; Potency, µM (highest dose often 107 µM), most hits filed as inhibitors; 0.53% of 400,000 active; AID 588579, 2011
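Here, compound and 10 nM enzyme are combined for 15 min at room temperature; adding 50 nM substrate (final) starts DNA synthesis, tracked by fluorescence at 0 and 10 min against buffer-only wells.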
Large screens that a line does not name were inactive; ! = not active in a repeat. The list is not random: actives were taken first. Their share in the collection is about 2.8%. Unless noted, the call rests on the fitted dose curve; in most records, active means well fitted curve in the direction sought with a large enough effect; inconclusive means small, poorly fitted or top-dose-only effect, or another doubt; inactive means no such curve, though single readings can be large; an effect the other way counts as inactive or inconclusive.

O=C1NC(=O)C([N+](=O)[O-])=C(O)C1=O	PI5P4K alpha inh -65 (no result: POLI inh, POLB inh, Pol kappa inh)
Oc1c(Br)cc(Br)cc1CNc1cccc2cccnc12	POLI inh inconclusive, POLB inh 45µM, Pol kappa inh inconclusive
O=C(CN1CCN(Cc2ccccc2)CC1)NNC(=O)c1ccccc1	none (no result: POLB inh)
Cc1ccnc(NC(=O)Nc2ccc3c(c2)N(C)C(=O)CS3)c1	none
CN1CSC2=C(C#N)C(c3cccc(OCc4ccccc4)c3)CC(=O)N2C1 (stereo unspecified)	PI5P4K alpha inh inconclusive
CCN(CC(=O)NC1CCS(=O)(=O)C1)S(=O)(=O)c1ccc(F)cc1 (stereo unspecified)	Pol eta inh inconclusive, POLB inh 16µM
CN(C)c1ccc(/C=C2\C=Cc3ccccc32)c(Cl)c1	none (no result: Pol eta inh, WRN helicase inh, POLB inh, PI5P4K alpha inh)
CCC(C)[C@H](NC(=O)C1CC(=O)N(c2ccc(OC)cc2)C1)C(=O)NC1CCCC1 (stereo partly specified)	none
O=Cc1ccc(I)cc1	none (no result: Pol eta inh, WRN helicase inh, POLB inh, PI5P4K alpha inh)
CCOc1cc(-c2cc(-c3ccc(C)o3)nc(N)c2C#N)ccc1O	PI5P4K alpha inh -55
Cc1c(C(=O)OC(C)C)sc(NC(=O)C2c3ccccc3Oc3ccccc32)c1C(=O)OC(C)C	POLI inh 89µM, POLB inh inconclusive, Pol kappa inh inconclusive (no result: WRN helicase inh, PI5P4K alpha inh)
O=C(NC(=S)Nn1cnnc1)c1ccc(F)cc1Cl	PI5P4K alpha inh -54
COC1=C/C(=C/c2c(N)n3nc(CC(=O)N4CCCCC4)sc3nc2=O)C=CC1=O	Pol eta inh 50µM, POLI inh inconclusive, PI5P4K alpha inh -64, Pol kappa inh inconclusive
O=C(CSc1ncnc2c1oc1ccccc12)Nc1nccs1	none
CC(OC(=O)c1ccc2ccccc2c1)C(=O)N(C)Cc1ccccc1 (stereo unspecified)	none (no result: POLB inh)
CC[N+](C)(C)c1ccc(/C=C/c2ccncc2)cc1	POLI inh 79µM (no result: Pol eta inh, WRN helicase inh, POLB inh, PI5P4K alpha inh)
O=C1/C(=C\c2ccc(-c3ccccc3[N+](=O)[O-])o2)C(c2ccccc2)=NN1c1ccccc1	Pol eta inh 50µM, POLI inh 10µM
Cc1ccc(OCC(=O)Nc2ccc3c(c2)C(=O)NC3=O)cc1	POLB inh 31.6µM
Cc1cc(OC(C)C(=O)NCCCN2CCOCC2)c2c(C)c(C)c(=O)oc2c1 (stereo unspecified)	none
CN(C)S(=O)(=O)NCC1CCCN(Cc2ccc(-c3ccccc3)cc2)C1 (stereo unspecified)	POLB inh inconclusive
CC[n+]1ccc(C[n+]2ccccc2)c2ccccc21	PI5P4K alpha inh -53.1
Cc1nn(S(=O)(=O)c2ccc(C(C)C)cc2)c(C)c1S(=O)(=O)N1CCCCC1	none (no result: WRN helicase inh, PI5P4K alpha inh)
C/C(N)=C(/C#N)C(=O)CSc1nnc(Nc2cccc(C)c2C)s1	POLI inh inconclusive
COc1ccccc1/C=C(/CC(=O)NCc1ccccc1)c1nc2ccccc2s1	Pol eta inh inconclusive, POLB inh 20µM, PI5P4K alpha inh inconclusive
CCOC(=O)Cc1c(C)nc2c(-c3ccc(Cl)cc3)c[nH]n2c1=O	none
C#CCN1C(=O)S/C(=C/C=C/c2ccc(N(C)C)cc2)C1=O	WRN helicase inh 35.5µM, POLI inh 79.4µM
COc1ccc(-n2c(CCc3ccccc3)nnc2SCC(=O)c2ccc(Cl)cc2)cc1	Pol eta inh inconclusive
O=C(Nc1nnc(-c2ccco2)o1)c1ccc(N2C(=O)CCC2=O)cc1	POLI inh 22µM, POLB inh inconclusive
O=C(Nc1cccnc1)c1cccc(-c2cc3ccccc3oc2=O)c1	POLB inh inconclusive
C=CCC1=C/C(=C\c2c(N)n3nc(CC(=O)N4CCCC4)sc3nc2=O)C=C(OC)C1=O	none
CC(=O)c1ccc2noc(-c3ccc(C)cc3)c2c1	none
O=CN/C=C/c1cc(O)ccc1O	Pol eta inh 50.1µM, POLI inh 22.4µM, POLB inh inconclusive, PI5P4K alpha inh -64.4, Pol kappa inh 44.7µM
Cn1c(SCC(=O)c2cc(Cl)c(Cl)s2)nnc1-c1ccco1	Pol eta inh inconclusive, WRN helicase inh inconclusive, POLI inh 16µM, POLB inh 20µM, Pol kappa inh 32µM
Cc1ccc(NC(=O)CCNS(=O)(=O)c2ccc(OC(F)(F)F)cc2)c(O)c1	none
O=C1C(=O)N(CCS(=O)(=O)c2ccccc2)c2ccc(F)cc21	POLI inh inconclusive
Cc1ccc(NC(=O)C2CCN(S(=O)(=O)c3c(C)noc3C)CC2)c(C)c1	none (no result: WRN helicase inh, PI5P4K alpha inh)
O=C(COC(=O)CNC(=O)c1sc2ccccc2c1Cl)Nc1c(Cl)cc(Cl)cc1Cl	POLB inh inconclusive
CCOC1=C/C(=C/c2c(N)n3nc(S(=O)(=O)CC)sc3nc2=O)C=CC1=O	Pol eta inh inconclusive, POLI inh inconclusive, PI5P4K alpha inh -56
O=C(CCC(=O)N1CCCC1)Nc1ccc(Cl)c(Cl)c1	none
O=C(O)C(S)C(S)C(=O)O (stereo unspecified)	Pol eta inh inconclusive, POLI inh inconclusive, PI5P4K alpha inh -55, Pol kappa inh inconclusive (no result: POLB inh)
N#Cc1c(Cl)nsc1NC(=O)c1ccccc1	PI5P4K alpha inh -54
CCOC(=O)c1c(N2C(=O)Nc3cc(Cl)c(Cl)cc3N2O)sc2c1CCCCC2	Pol eta inh inconclusive, WRN helicase inh inconclusive, POLB inh 50µM, PI5P4K alpha inh inconclusive
O=C(O)COc1ccccc1/C=N/NC(=O)c1cc(-c2ccccc2)nc2ccccc12	none
CCN(CC)c1ccc(/C=C/C(=O)c2ccc(Br)cc2)cc1	Pol eta inh inconclusive, WRN helicase inh 22.4µM, POLI inh inconclusive, POLB inh inconclusive
O=C(Nc1ccccc1-c1ccccc1)c1ccccc1	none
O=C(O)CN1C(=O)/C(=C\c2cccc(OCc3ccc(Cl)cc3)c2)SC1=S	Pol eta inh 50µM, WRN helicase inh inconclusive, POLI inh inconclusive, POLB inh inconclusive
CCOC(=O)/C=C1/SCC(=O)N1CC(=O)c1ccc[nH]1	Pol eta inh inconclusive, POLI inh 22µM, PI5P4K alpha inh inconclusive (no result: POLB inh)
Cc1sc2nc3c4ccccc4c(NCc4ccco4)nn3c(=O)c2c1C	Pol eta inh inconclusive, WRN helicase inh inconclusive, POLB inh 11µM, PI5P4K alpha inh inconclusive
